Source: PubChem BioAssay (National Center for Advancing Translational Sciences (NCATS))
Cruzain inh Det – blocks cruzain activity in presence of Triton detergent; purified cruzain, Z-FR-AMC fluorescence, 0.01% Triton; Potency, µM, without a hit: max response, negative = inhibition, actives largely listed as inhibitors; 200,000 tested, 0.43% active; P25779;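 note: potency is the fitted concentration of half-maximal effect; plate controls were neutral wells for no effect and buffer without enzyme for full effect; nearly all actives have a fitted effect of over 40% in size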
Target sequence (P25779 123-467 limits assumed): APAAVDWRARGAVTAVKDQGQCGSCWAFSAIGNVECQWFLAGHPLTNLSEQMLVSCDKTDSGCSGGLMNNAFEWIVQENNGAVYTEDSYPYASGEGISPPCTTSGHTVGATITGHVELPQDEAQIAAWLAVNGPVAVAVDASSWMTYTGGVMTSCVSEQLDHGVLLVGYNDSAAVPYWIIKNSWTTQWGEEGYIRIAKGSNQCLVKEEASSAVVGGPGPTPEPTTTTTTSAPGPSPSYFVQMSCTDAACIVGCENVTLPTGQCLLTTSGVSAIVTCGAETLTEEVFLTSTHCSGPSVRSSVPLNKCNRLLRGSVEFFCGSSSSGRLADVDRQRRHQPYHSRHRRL
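Cruzain (1.5 nM) preincubated 15 min at RT with compound in 100 mM sodium acetate pH 5.5, 5 mM DTT, 0.01% Triton X-100. Reaction started with 2 uM Z-FR-AMC; AMC fluorescence (ex 360/em 450 nm) change over 60 s gave rate.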
Cruzain inh noDet – inhibitors of Trypanosoma cruzi cruzain without detergent | 200,000 tested, 2.3% active | Potency, µM, inactives show max response, negative = inhibition, most hits filed as inhibitors | purified cruzain, Z-FR-AMC fluorescence, no detergent | P25779;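 note: potency is the fitted concentration of half-maximal effect; plate controls were enzyme without inhibitor for no effect and buffer without enzyme for full effect; nearly all actives have a fitted effect of over 40% in size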
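Detergent-free condition (0.00005% Triton X-100) in acetate buffer pH 5.5 with DTT. 1.5 nM enzyme and compound were pre-mixed 15 min, then 2 uM Z-FR-AMC substrate added; reaction progress from fluorescence change between first and third reads (60 s).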
NS1 function inh – inhibitors of influenza NS1 protein function. Potency, µM (series often up to 46.1 µM), for inactives: top-dose activity, positive = more growth. 270,000 tested, 0.4% active. AID 2326; calls by dose curve; note: potency is the fitted concentration of half-maximal effect; actives are rising curves; nearly all actives have a fitted effect of over 50% in size
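Read-out: OD600 growth recovery of NS1-expressing budding yeast. Cells grown overnight at 30C in -URA glucose medium, washed, resuspended and diluted 1:100 in 2% galactose assay medium, pH 6.0. Same strain lacking NS1 served as positive control.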
NS1 inh valid – validation of influenza NS1 protein function inhibitors; shares compounds with NS1 function inh; influenza NS1 function cell assay, 15-point titration; activity change, negative = inhibition, % at 32.9 µM; 1,400 tested, under 10 active; AID 492980; calls by dose curve; note: 0% is about no effect
* = called active by the depositor. This excerpt belongs to a sample that is enriched for hits. Unless noted, calls come from the whole dose curve; as a rule, active = well fitted curve in the direction sought with a large enough effect; inconclusive = small, poorly fitted or top-dose-only effect, or another doubt; inactive = no such curve, though single readings can be large; an effect the other way counts as inactive or inconclusive.

How did Clc1cccc(CN2CCC(Cc3ccccc3)CC2)c1 do in these assays?
Cruzain inh Det: 5%; Cruzain inh noDet: 3%; NS1 function inh: inconclusive; NS1 inh valid: -2

Results for CCCC(=O)c1cc(O)c(O)cc1O ?
Cruzain inh Det: -14%; Cruzain inh noDet: 16%

Results for c1cc2c(cc1Nc1nc(-c3ccc4c(c3)OCO4)cs1)OCCO2 ?
Cruzain inh Det: 0%; Cruzain inh noDet: 10µM*; NS1 function inh: 7.1µM*; NS1 inh valid: -12

What do the screens show for `CCOC(=O)C1=C(C)N=C2SC(C(=O)OC)=CC(=O)N2C1c1cccc(OC)c1` (stereo not given)?
Cruzain inh Det: -15%; Cruzain inh noDet: 24%; NS1 function inh: 14µM*; NS1 inh valid: -19

What do the screens show for `Cn1c(SCC(=O)c2ccccc2)nnc1-c1cccs1`?
NS1 function inh: inconclusive; NS1 inh valid: -25

What do the screens show for `Cc1cccc2c1Oc1ccccc1[C@@H]2NC(=O)c1ccc([N+](=O)[O-])cc1`?
Cruzain inh Det: -1%; Cruzain inh noDet: -3%; NS1 function inh: 6%

What do the screens show for `Cc1ccc(C)c(CSc2nc3ccncc3n2CC(=O)Nc2ccc(N(C)C)cc2)c1`?
Cruzain inh Det: -9%; Cruzain inh noDet: -30%

How did O=C(Oc1ccccc1)N1CCC2(CC1)CCN(c1ccccc1)CC2 do in these assays?
Cruzain inh Det: -5%; Cruzain inh noDet: -2%

Results for CC(/C=C/c1ccccc1)=N/O ?
Cruzain inh Det: inconclusive; Cruzain inh noDet: inconclusive; NS1 function inh: 0%

What do the screens show for `CCc1ccc(NC(=O)Cn2cnc3sc(C)c(S(=O)(=O)N4CCN(c5ccccc5OC)CC4)c3c2=O)cc1`?
Cruzain inh Det: 2%; Cruzain inh noDet: inconclusive

How did CCOC(=O)c1c(C)[nH]c(C(=O)C(C)OC(=O)c2cccc(OCc3c(C)noc3C)c2)c1C (stereo not given) do in these assays?
Cruzain inh Det: 4%; Cruzain inh noDet: 24%; NS1 function inh: 13µM*; NS1 inh valid: -8

What do the screens show for `CC(=O)CSCc1ccccn1`?
Cruzain inh Det: -1%; Cruzain inh noDet: -8%; NS1 function inh: 0%

Results for FC(F)(F)c1cccc(NC(=S)N2CCN(c3cccc(C(F)(F)F)c3)CC2)c1 ?
Cruzain inh Det: -3%; Cruzain inh noDet: -9%; NS1 function inh: inconclusive; NS1 inh valid: 31

How did O=S(=O)(Nc1cccc(-c2ccc(N3CCCCC3)nn2)c1)c1ccc(Cl)s1 do in these assays?
Cruzain inh Det: -5%; Cruzain inh noDet: inconclusive

How did Fc1ccc(-c2cc(-c3nc(-c4ccccc4)no3)[nH]n2)cc1 do in these assays?
Cruzain inh Det: 2%; Cruzain inh noDet: -10%

How did Cc1cc(NC(=O)c2ccc3c(c2)C(=O)N(C)C3=O)no1 do in these assays?
Cruzain inh Det: 2%; Cruzain inh noDet: 10%; NS1 function inh: -4%

What do the screens show for `O=S(=O)(N/N=C1\CC(c2ccccc2)Oc2ccccc21)c1ccccc1` (stereo not given)?
Cruzain inh Det: -1%; Cruzain inh noDet: -23%; NS1 function inh: -6%

What do the screens show for `Cc1ccc(NC(=O)CN2C(=O)CCc3cc(S(=O)(=O)N4CCOCC4)ccc32)c(C)c1`?
Cruzain inh Det: 0%; Cruzain inh noDet: -1%

How did COc1cc(CC(=O)O)ccc1OCc1ccccc1 do in these assays?
NS1 function inh: 3%

Results for Cc1ccc(C)c(NC(=O)Cn2c(=O)n(Cc3ccc4c(c3)OCO4)c(=O)c3oc4ccccc4c32)c1 ?
Cruzain inh Det: 0%; Cruzain inh noDet: 0%

How did O=C(CN1CCc2ccccc2C1)NCc1ccco1 do in these assays?
Cruzain inh Det: -1%; Cruzain inh noDet: -8%; NS1 function inh: inconclusive; NS1 inh valid: 4

What do the screens show for `C[C@H](NC(=O)c1nc[nH]c1C(=O)N[C@@H](Cc1ccccc1)C(=O)OC(C)(C)C)C(=O)OCc1ccccc1`?
NS1 function inh: 11µM*; NS1 inh valid: 9

What do the screens show for `Cc1cc(C)c(NC(=O)C2CCN(c3nn4c(=O)cc(C)nc4s3)CC2)c(C)c1`?
Cruzain inh Det: -3%; Cruzain inh noDet: 3%

How did CCOC(=O)c1cc(S(=O)(=O)N2CCN(c3cc(C)ccc3C)CC2)[nH]n1 do in these assays?
Cruzain inh Det: -11%; Cruzain inh noDet: 12%

How did CCOc1ccc(N2C(=O)c3[nH]nc(-c4ccc(OC)cc4)c3C2c2cccs2)cc1 (stereo not given) do in these assays?
Cruzain inh Det: -9%; Cruzain inh noDet: inconclusive
